In publication PMC11062922 (Nature Chemical Biology, 2023) one finds potency estimated from few doses data, which are given here for 30 compounds.

Set-up in all cases: species or system human, MV4-11 + K-562 + COLO205 + SK-N-BE2 + OVCAR-8
One experiment deals with CDK9. Particulars: read-out: apparent Kd, n = 1.
For another experiment, the system named is ICK. Particulars: read-out: apparent Kd, n = 1.
A further experiment deals with TGFBR2. Particulars: read-out: apparent Kd, n = 1.
A further experiment relates to ULK1. The following applies: read-out: apparent Kd; compound concentrations:100 nM and 1000 nM (sheet 'Samples'); n = 1.
A further experiment concerns AXL. The following applies: read-out: apparent Kd, compound concentrations: 100 nM and 1000 nM (sheet 'Samples'), n = 1.
The subject of the next experiment is CDK2. Particulars: read-out: apparent Kd, n = 1.
For a further experiment, the system named is PDGFRB. Particulars: read-out: apparent Kd, n = 1.
In a further experiment the test system is CDC42BPG. Particulars: read-out: apparent Kd, n = 1.
The test system of a further experiment is CDC42BPA. The following applies: read-out: apparent Kd, n = 1.
Another experiment relates to PKN2. The following applies: read-out: apparent Kd, n = 1.
Another experiment deals with PRKG1. Particulars: read-out: apparent Kd, n = 1.
The subject of the next experiment is ROCK1. Particulars: read-out: apparent Kd, n = 1.
A further experiment deals with MTOR. Particulars: read-out: apparent Kd, compound concentrations: 100 nM and 1000 nM (sheet 'Samples'), n = 1.
For a further experiment, the system named is PIK3CG. The following applies: read-out: apparent Kd, compound concentrations: 100 nM and 1000 nM (sheet 'Samples'), n = 1.
Another experiment deals with EPHA1. Particulars: read-out: apparent Kd; compound concentrations: 100 nM and 1000 nM (sheet 'Samples'), CATDS: 3.2414414086750797E-2; n = 1.
Where [1] appears, read: compound concentrations:100 nM and 1000 nM (sheet 'Samples').

Where two headings read alike, the source gives them in different places.

Turning to `CN(C)CC(O)COc1ccc(Nc2nccc(-c3cnn4nc(N5CCOCC5)ccc34)n2)cc1` (centres unmarked) [GW767488X], the potency estimated from few doses was 534 nM with CDK9 (setting [1]), 1720 nM in the experiment with ICK (setting [1]), 215 nM in the experiment on TGFBR2 (setting [1]) and 793 nM in the experiment with ULK1.

For the compound `COc1cc[nH]c1/C=C1\C(=O)Nc2ccc(F)c(C#CC3(O)CCNCC3)c21.Cl` [RO0282986-001], the potency estimated from few doses is 1230 nM with AXL (CATDS: 1.01827981772752E-2); 615 nM in the experiment with CDK2 (compound concentrations: 100 nM and 1000 nM (sheet 'Samples'), CATDS: 1.26412371427807E-2); 724 nM with CDK9 (compound concentrations: 100 nM and 1000 nM (sheet 'Samples'), CATDS: 1.1942255869273499E-2); 593 nM with ICK (compound concentrations: 100 nM and 1000 nM (sheet 'Samples'), CATDS: 1.28060195349982E-2); 850 nM in the experiment on PDGFRB (compound concentrations: 100 nM and 1000 nM (sheet 'Samples'), CATDS: 1.1337273569473399E-2).

In the case of `O=C(O)C(F)(F)F.O=c1[nH]ccc2nc(N[C@@H]3CCNC3)nc(Nc3cc(Cl)cc(Cl)c3)c12` [GSK2188764A], the potency estimated from few doses with CDC42BPG (setting [1]) is 556 nM.

In the case of `CC(C)Oc1ccc2c(-c3ccnc(Nc4ccc(N5CCN(C)CC5)cc4)n3)cnn2n1` [GW696155X], the potency estimated from few doses with PDGFRB (setting [1]) was 2040 nM.

As for `CNCC#Cc1c(F)ccc2c1/C(=C/c1[nH]ccc1OC)C(=O)N2.Cl` [RO0281601-001], in the experiment on ICK (compound concentrations: 100 nM and 1000 nM (sheet 'Samples'), CATDS: 2.2639550880060699E-2), the potency estimated from few doses is 1700 nM.

In the case of `Cl.Cl.NCC(NC(=O)c1cc(-c2ccnc3[nH]ccc23)cs1)c1ccccc1.NCC(NC(=O)c1cc(-c2ccnc3[nH]ccc23)cs1)c1ccccc1` (centres unmarked) [GSK1229959A], the potency estimated from few doses is 15.3 nM in the experiment on CDC42BPA (compound concentrations: 100 nM and 1000 nM (sheet 'Samples'), CATDS: 7.2504197887005906E-2); 8.8 nM in the experiment with CDC42BPG (compound concentrations: 100 nM and 1000 nM (sheet 'Samples'), CATDS: 9.9615433098280207E-2); 801 nM in the experiment on CDK9 (compound concentrations: 100 nM and 1000 nM (sheet 'Samples'), CATDS: 1.9893156316103101E-2); 88.5 nM in the experiment on PKN2 (compound concentrations: 100 nM and 1000 nM (sheet 'Samples'), CATDS: 3.5150417589149101E-2); 9.7 nM in the experiment on PRKG1 (compound concentrations: 100 nM and 1000 nM (sheet 'Samples'), CATDS: 9.38640843647673E-2); 7.53 nM in the experiment on ROCK1 (compound concentrations: 100 nM and 1000 nM (sheet 'Samples'), CATDS: 0.109953475811368).

In the case of `COc1cc2ncn(-c3cc(OCc4ccccc4S(C)(=O)=O)c(C#N)s3)c2cc1OC` [GSK319347A], the potency estimated from few doses in the experiment on AXL (CATDS: 9.0934128648907098E-2) is 1240 nM.

For the compound `NS(=O)(=O)c1ccc(N/N=C2\C(=O)Nc3ccc4ncccc4c32)cc1` [GW305178X], the potency estimated from few doses with CDK2 (compound concentrations: 100 nM and 1000 nM (sheet 'Samples'), CATDS: 0.10178285521581799) is 134 nM; with CDK9 (compound concentrations: 100 nM and 1000 nM (sheet 'Samples'), CATDS: 4.6560668202509002E-2), 1210 nM.

As for `O=C1N=C(N[C@H](CO)c2ccccc2)S/C1=C\c1ccc2ncccc2c1` [RO4554339-000], in the experiment with CDC42BPA (compound concentrations: 100 nM and 1000 nM (sheet 'Samples'), CATDS: 8.0851127030257999E-2), the potency estimated from few doses is 2180 nM.

In the case of `O=C1N=C(NCCc2ccccc2Cl)S/C1=C\c1ccc2ncccc2c1` [RO4498484-000], in the experiment on CDC42BPA (compound concentrations: 100 nM and 1000 nM (sheet 'Samples'), CATDS: 5.5434431749678797E-2), the potency estimated from few doses was 2450 nM.

As for `CN[C@H](C#Cc1c(F)ccc2c1/C(=C/c1[nH]ccc1OC)C(=O)N2)CO.Cl` [RO0283049-001], the potency estimated from few doses with CDK2 (compound concentrations: 100 nM and 1000 nM (sheet 'Samples'), CATDS: 2.1826327845386101E-2) was 1310 nM.

Turning to `CCn1c(-c2nonc2N)nc2cncc(Br)c21` [SB-738004], the potency estimated from few doses is 2130 nM with CDC42BPA (setting [1]), 1120 nM in the experiment with CDK9 (setting [1]), 122 nM in the experiment with PKN2 (setting [1]) and 181 nM in the experiment on ROCK1 (setting [1]).

In the case of `Cn1cc(C2=C(c3ccc(OC[C@@H](O)CO)cc3)C(=O)NC2=O)c2ccccc21` [RO3208546-000], the potency estimated from few doses with MTOR (CATDS: 4.7243035246753197E-2) is 730 nM.

As to `Cl.Cl.NCC(NCc1ccc(-c2ccnc3[nH]ccc23)s1)c1ccccc1.NCC(NCc1ccc(-c2ccnc3[nH]ccc23)s1)c1ccccc1` (centres unmarked) [GSK1321565A], the potency estimated from few doses in the experiment with PRKG1 (setting [1]) is 1060 nM.

Turning to `Cl.Nc1nc(-c2ccc3c(c2)C(=Cc2cc(Br)c(O)c(Br)c2)C(=O)N3)cs1` [GW407323A], the potency estimated from few doses in the experiment with CDK2 (compound concentrations: 100 nM and 1000 nM (sheet 'Samples'), CATDS: 3.5649543484101501E-2) is 720 nM.

On to `NS(=O)(=O)c1ccc(N/N=C2\C(=O)Nc3ccc(-c4cnco4)cc32)cc1` [GW276655_KCGS], for which the figures for the potency estimated from few doses in the experiment on CDK2 (setting [1]) and in the experiment on ICK (setting [1]) were 983 nM and 1770 nM, respectively.

On to `CC(C)N1CC(=O)N(C)c2cnc(Nc3cccc(S(=O)(=O)CCN4CCOCC4)c3)nc21` [BI00009348], for which the potency estimated from few doses in the experiment on PIK3CG (CATDS: 0.22323444695651501) is 109 nM.

Take `CCn1c(-c2nonc2N)nc2cncc(C(=O)N3CC[C@H](N)C3)c21.Cl` [SB-772077-B]: the potency estimated from few doses in the experiment on CDC42BPA (setting [1]) is 1170 nM; in the experiment on PKN2 (setting [1]), 73.8 nM; with PRKG1 (setting [1]) it was 95.9 nM.

Consider `NS(=O)(=O)c1ccc(N/C=C2\C(=O)Nc3ccc4ncsc4c32)cc1` [GW297361X], for which the potency estimated from few doses was 232 nM in the experiment with CDK2 (compound concentrations: 100 nM and 1000 nM (sheet 'Samples'), CATDS: 7.9429171662671896E-2); 1040 nM in the experiment with CDK9 (compound concentrations: 100 nM and 1000 nM (sheet 'Samples'), CATDS: 3.67324795233104E-2).

As for `Cc1cc(NC(=O)c2cccc(NC(=O)/C=C/CN(C)C)c2)ccc1Nc1nccc(-c2cccnc2)n1` [JNK-IN-7], in the experiment with ICK (setting [1]), the potency estimated from few doses was 1290 nM.

On to `CC(C)(CO)CNC(=O)c1ccc2c(c1)/C(=N/Nc1ccc(S(N)(=O)=O)cc1)C(=O)N2` [GW301784X], for which the potency estimated from few doses with CDK2 (setting [1]) is 87.1 nM; with ICK (setting [1]), 1680 nM; in the experiment with TGFBR2 (setting [1]), 822 nM.

For the compound `Cl.Cl.NC[C@H](CC1CCCCC1)NC(=O)c1ccc(-c2ccnc3[nH]ccc23)s1.NC[C@H](CC1CCCCC1)NC(=O)c1ccc(-c2ccnc3[nH]ccc23)s1` [GSK1581428A], the potency estimated from few doses with CDC42BPA (setting [1]) was 28.9 nM; in the experiment on PKN2 (setting [1]), 452 nM; in the experiment with PRKG1 (setting [1]), 41.4 nM; with ROCK1 (setting [1]), 29.2 nM.

With `COc1cc[nH]c1/C=C1\C(=O)Nc2ccc(F)c(C#C[C@@H](O)[C@@H](N)[C@@H](C)O)c21` [RO0283120-000], the potency estimated from few doses with CDK9 (setting [1]) was 1130 nM; with TGFBR2 (setting [1]) it was 1600 nM.

In the case of `CNCC1CCn2c(c(C3=C(c4cn(C)c5ccccc45)C(=O)NC3=O)c3ccccc32)C1` (centres unmarked) [RO0318676-000], the potency estimated from few doses with CDK2 (compound concentrations: 100 nM and 1000 nM (sheet 'Samples'), CATDS: 2.9072745389082302E-2) is 1540 nM.

`COc1cc[nH]c1/C=C1\C(=O)Nc2ccc([N+](=O)[O-])c(N3CC[C@@H](O)C3)c21` [RO0504985-000]: the potency estimated from few doses in the experiment on CDK2 (compound concentrations: 100 nM and 1000 nM (sheet 'Samples'), CATDS: 3.3217097054667903E-2) is 1280 nM; with CDK9 (compound concentrations: 100 nM and 1000 nM (sheet 'Samples'), CATDS: 3.1258790077652497E-2) it was 1620 nM; in the experiment with ICK (compound concentrations: 100 nM and 1000 nM (sheet 'Samples'), CATDS: 0.118189348894571), 47 nM; in the experiment with PDGFRB (compound concentrations: 100 nM and 1000 nM (sheet 'Samples'), CATDS: 3.1166812666601599E-2), 1640 nM; in the experiment on TGFBR2 (compound concentrations: 100 nM and 1000 nM (sheet 'Samples'), CATDS: 3.2384825488945002E-2) it was 1410 nM.

As for `O=C1N=C(NCc2ccccc2Br)S/C1=C\c1ccc2ncccc2c1` [RO4506918-000], in the experiment with CDC42BPG (compound concentrations: 100 nM and 1000 nM (sheet 'Samples'), CATDS: 7.9298685313138301E-2), the potency estimated from few doses is 1370 nM.

As to `NS(=O)(=O)c1ccc(NC=C2C(=O)Nc3ccc4ncsc4c32)cc1` [GW589933X], the potency estimated from few doses is 65.8 nM with CDK2 (compound concentrations: 100 nM and 1000 nM (sheet 'Samples'), CATDS: 6.9687110689249002E-2); 414 nM with CDK9 (compound concentrations: 100 nM and 1000 nM (sheet 'Samples'), CATDS: 2.7445436907685701E-2); 1050 nM in the experiment on ICK (compound concentrations: 100 nM and 1000 nM (sheet 'Samples'), CATDS: 1.95269690039667E-2); 826 nM in the experiment with PDGFRB (compound concentrations: 100 nM and 1000 nM (sheet 'Samples'), CATDS: 2.1122847549312301E-2).

As to `Cc1occc1-c1nc(N)c(OC[C@@H](N)Cc2c[nH]c3ccccc23)cc1-c1cc2c(C)n[nH]c2cn1` [GSK1660450B], the potency estimated from few doses in the experiment on CDC42BPA (setting [1]) is 34.6 nM; in the experiment with CDC42BPG (setting [1]), 65.4 nM; in the experiment on PKN2 (setting [1]), 2110 nM.

Regarding `CCC(CC)(CC)n1cnc2c(N)ncnc21` [SKF-97620], the potency estimated from few doses in the experiment on EPHA1 was 828 nM; in the experiment on MTOR (CATDS: 6.0851943016667201E-2), 220 nM; in the experiment with PIK3CG (CATDS: 3.56480592193908E-2), 658 nM; in the experiment with ROCK1 (compound concentrations: 100 nM and 1000 nM (sheet 'Samples'), CATDS: 2.49048423205754E-2), 1780 nM.

In the case of `NS(=O)(=O)c1cccc(-c2ccc3c(NC(=O)C4CC4)n[nH]c3c2)c1` [SB-741905], in the experiment with MTOR (CATDS: 0.166958544620607), the potency estimated from few doses was 626 nM.
